Screens deposited in PubChem by several laboratories.
Efflux pump mplx = inhibitors of Candida antifungal efflux pumps expressed in yeast; S. cerevisiae Candida pump triplex, Nile Red efflux; inhibition, % at 10 µM; 330,000 tested, 0.44% active;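 active means plate passing quality check with inhibition over a set limit, or well fluorescence over plate mean plus 4 SD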;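 further: Nile Red retained in pooled yeast measured as flow cytometry median fluorescence; higher means more Nile Red kept so more efflux inhibition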
AI-2 QS modul = modulates the Vibrio harveyi AI-2 quorum sensing system; Vibrio harveyi JMH597 AI-2 luminescence/OD600 ratio, 9 h; hits give low values; strain lacks LuxN and CqsS sensors; 0 = neutral-control median; AID 2094; activity change, % at 7.5 µM; 300,000 tested, 0.4% active; in the data active means activity change below about -75%, passing the limit was not always enough;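 further: luminescence divided by OD600 gain over 9 h not by final OD600 alone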
V-ATPase pHluor = alters yeast V-ATPase proton transport; S. cerevisiae, pHLuorin cytosolic pH fluorescence; response, % at 10 µM; 350,000 tested, 0.37% active; in the data active means response mostly above about 7.3%, no sharp cut-off; inactive means mostly below about 5.4%; further: actives read high
SUMO Mot1 rescue = blocks SUMOylation pathway, rescuing yeast Mot1-301 growth; S. cerevisiae Mot1-301 growth rescue, ATP luminescence, 38.5C; percent above DMSO median, 100 means doubled; growth rescue, % at 18.8 µM; 320,000 tested, 1% active;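 active means every valid replicate shows activation above 250% relative to neutral control wells; inactive means the rest, any valid replicate at or below 250%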
ATG4B inh = blocks human ATG4B protease cleavage of LC3 substrate | Q9Y4P1 | ATG4B cleavage of LC3-PLA2, NBD-HPC fluorescence, 1 h | inhibition, % at 8.33 µM | 340,000 tested, 0.51% active | AID 504462; in the data active means inhibition above about 40%
Target sequence (Q9Y4P1 whole entry, looked up): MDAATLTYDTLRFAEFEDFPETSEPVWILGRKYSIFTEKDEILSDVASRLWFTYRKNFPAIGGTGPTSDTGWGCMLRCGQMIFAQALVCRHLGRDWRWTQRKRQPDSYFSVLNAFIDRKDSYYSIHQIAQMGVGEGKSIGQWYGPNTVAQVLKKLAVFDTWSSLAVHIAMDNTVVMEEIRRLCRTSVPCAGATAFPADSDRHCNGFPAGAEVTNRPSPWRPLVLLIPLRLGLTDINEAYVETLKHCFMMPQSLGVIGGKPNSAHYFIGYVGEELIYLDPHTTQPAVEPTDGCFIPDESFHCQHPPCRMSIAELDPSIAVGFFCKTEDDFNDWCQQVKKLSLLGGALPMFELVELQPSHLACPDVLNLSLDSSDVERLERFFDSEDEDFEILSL
Yeast Mot1 SUMO = yeast SUMO pathway inhibition in dose response | growth activity, percent, % at 42 µM | 2,300 tested, under 10 active | shares compounds with SUMO Mot1 rescue | S. cerevisiae Mot1-301 galactose growth, ATP luminescence, 24 h; -100 = growth of slx-deleted rescue strain;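 active means Signal drops as the depositor expects, and the fitted half-maximal dose is no more than ten times the top valid tested dose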;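 further: more negative values mean stronger growth rescue toward the control strain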
Numbers stand for hits; 0 = inactive; - = not tested or not shown; + = active, no number. Hits are enriched below; roughly 2.5% of the tested compounds scored in any of these assays.

SMILES	Efflux pump mplx	AI-2 QS modul	V-ATPase pHluor	SUMO Mot1 rescue	ATG4B inh	Yeast Mot1 SUMO
C/C(=C/CCC(C)C1CCC2(C)C3CCC4C(C)(C)C(=O)CCC4(C)C3=CCC12C)C(=O)O (stereo not given)	-	0	-	-	-	-
CCOC(=O)N1CCN(C(=O)COc2ccc(S(=O)(=O)NC(C)C)cc2)CC1	0	0	0	0	0	-
COc1ccccc1NC(=O)NCC1CC1(Cl)Cl (stereo not given)	0	0	0	0	0	-
Cc1nn(C)c(C)c1/C=N/NC(=O)C(C)(C)Oc1ccc(Cl)cc1	0	0	0	591.3	0	0
O=C(CCC(=O)N1CCN(S(=O)(=O)c2ccccc2)CC1)c1ccc(Br)cc1	0	-	0	0	0	-
Cn1cnnc1SCC(=O)NCCc1ccc(Cl)cc1Cl	0	0	0	0	0	-
O=C(CSc1nnc(-c2ccc(Br)cc2)o1)Nc1cccc2ccccc12	0	0	0	663	0	0
Cc1nnsc1C(=O)N1CCC(CO)(Cc2ccccc2Cl)CC1	0	0	0	+	0	0
NC(=O)c1cc(S(=O)(=O)Nc2ccc(OC(F)(F)F)cc2)cs1	0	0	0	0	0	-
CCOC(=O)C1=C(C)NC(=O)CC1c1cc2c(cc1[N+](=O)[O-])OCO2 (stereo not given)	0	0	0	936.9	0	0
Cn1c(=O)[nH]c(=O)c2c1nc(Sc1ccccc1)n2CCc1ccccc1	0	0	0	614.4	0	0
N=c1sccn1CC(=O)Nc1cccc(S(N)(=O)=O)c1	0	0	0	489	0	0
O=S(=O)(NCc1ccco1)c1ccc2ccccc2c1	0	0	0	430	0	0
CCC(C)N1C(=O)CN(C2CCCCCC2)C(=O)C1c1ccccc1F (stereo not given)	0	0	0	422	0	0
CC(C)Cc1ccc(CN2CCCC(NC(=O)c3ccoc3)C2)cc1 (stereo not given)	0	0	0	0	0	-
CCOC(=O)C1CCCN(C(=O)/C=C/c2ccc(Cl)cc2)C1 (stereo not given)	0	0	0	420	0	0
COCCCn1c2nc3ccccc3nc2c2c(=O)n(Cc3ccc(Cl)cc3)cnc21	0	0	0	425	0	0
COc1cc2c(cc1NC(=O)c1ccncc1)oc1ccccc12	0	0	0	0	0	-
CC1CN(S(=O)(=O)c2ccc(Cl)c(C(F)(F)F)c2)CC(C)O1 (stereo not given)	0	0	0	0	0	-
Cc1c(Cl)cccc1NC(=S)NCCc1ccccn1	0	0	0	0	0	-
Cc1nnc(SC/C=C/c2ccccc2)n(N)c1=O	0	0	0	0	0	-
CCNc1nc(NCC)nc(SCCOC(=O)Nc2ccccc2)n1	0	0	0	+	0	0
Cn1c(N)c(C(=O)c2ccc(Cl)cc2)c(=O)n(C)c1=O	0	0	0	0	0	-
COc1ccc(C(=O)NCC(=O)OCC(=O)Nc2ccc(C)c(S(=O)(=O)N(C)C)c2)cc1OC	0	0	0	0	0	-
COc1ccc(NC(=O)[C@H](C)NC(=O)C2CCN(S(=O)(=O)c3ccc(C)cc3)CC2)cc1OC	0	-	0	0	0	-
SMILES	Efflux pump mplx	AI-2 QS modul	V-ATPase pHluor	SUMO Mot1 rescue	ATG4B inh	Yeast Mot1 SUMO
O=C(NCc1ccco1)c1ccc(Br)c(S(=O)(=O)N2CCCCC2)c1	0	0	0	584	0	0
CCOC(=O)c1c(N)sc(C(=O)N2CCCC(C(N)=O)C2)c1C (stereo not given)	0	0	0	933	0	0
O/N=C(/c1ccccc1)c1cc2cc(Br)cc(Br)c2o1	0	0	0	0	0	-
CCCOC(=O)C1C2C=C[C@]3(CN(CCc4ccccc4)C(=O)[C@H]13)O2 (stereo not given in full)	0	0	0	0	0	-
COc1ccc(-c2nc(C#N)c(NC(C)c3ccccc3)o2)cc1OC (stereo not given)	0	0	0	417	0	0
CCN(c1ccccc1)S(=O)(=O)c1ccc(F)cc1C	0	-	0	0	0	-
Cc1nn(-c2ccccc2)c2c1C1(C(=O)N(C(C)C)c3ccccc31)C(C#N)=C(N)O2 (stereo not given)	0	0	0	0	0	-
Oc1ccc(/C=N/Nc2ccnc3cc(Cl)ccc23)c(O)c1	0	0	0	0	0	-
COc1cc(NC(=O)CCN2CCN(Cc3ccccc3)CC2)cc(OC)c1	0	0	0	695.8	0	0
COc1ccc(NS(=O)(=O)c2ccc(OCC(=O)N3CCOCC3)cc2)cc1Cl	0	0	0	+	0	0
O=C(O)Cc1ccc(C(=O)c2ccc(Cl)cc2)s1	0	0	0	0	0	-
CSCCc1nc(SCC(=O)Nc2nnc(C)s2)[nH]c1C	0	0	0	+	0	0
CC1=C(C(=O)OCc2ccccc2)C(c2ccsc2)NC(=O)N1C (stereo not given)	0	0	0	0	0	-
CC1CCCN(C(=O)c2ccc3c(=O)n(C4CCCC4)c(=S)[nH]c3c2)C1 (stereo not given)	0	0	0	0	0	-
CNS(=O)(=O)c1cccc(C(=O)NCC2(N3CCCCC3)CCCCC2)c1	0	0	0	402.2	0	0
C[C@H]1CN=C(Nc2ccccc2)N1CCC1CCCC1	0	0	0	920.7	0	0
CCOc1ccc(C(=O)NCC2OCCc3ccccc32)cc1 (stereo not given)	0	0	0	747.5	0	0
O=C(Nc1nc(-c2ccccn2)cs1)c1ccc2c(c1)OCCO2	0	0	0	368.9	0	0
COC(=O)C1CN(C(=O)C(C)Oc2ccc(F)cc2)c2ccccc2O1 (stereo not given)	0	0	0	748.4	0	0
CC(C)=CC(=O)O[C@@H]1Cc2cc3ccc(=O)oc3cc2OC1(C)C	0	-	0	0	0	-
Cc1cccc(C)c1NC(=O)CNC(=O)c1cccc(S(=O)(=O)NCc2cccs2)c1	0	-	0	0	0	-
COc1cc(C(c2c(C)[nH][nH]c2=O)c2c(C)[nH][nH]c2=O)cc(Cl)c1O	0	0	0	0	0	-
BrC(=C\c1ccccc1)/C=N/Nc1nc(N2CCOCC2)nc(N2CCOCC2)n1	0	0	0	0	0	-
CC(=O)NCCc1nc2cc(NC(=O)c3ccc(F)cc3)ccc2n1C	0	0	0	741	0	0
CCOCCCNC(=O)c1ccc(CS(=O)(=O)Cc2ccc(C)cc2)o1	0	0	0	0	0	-
SMILES	Efflux pump mplx	AI-2 QS modul	V-ATPase pHluor	SUMO Mot1 rescue	ATG4B inh	Yeast Mot1 SUMO
CCCNc1nc2ccccc2c(=O)[nH]1	0	0	0	542.9	0	0
COc1ccccc1N1CCN(C(=O)C2CCN(S(=O)(=O)c3ccc4c(c3)CC(C)N4C(C)=O)CC2)CC1 (stereo not given)	0	0	0	0	0	-
COc1ccc(CN(C)S(=O)(=O)c2nnc(NC(=O)c3ccc(C)cc3)s2)cc1OC	0	0	0	466.3	0	0
Cc1ccc2c(C)c(C(=O)N(C)C(C)c3ccncn3)oc2c1C (stereo not given)	0	0	0	359	0	0
O=C(NC1CCS(=O)(=O)C1)/C(=C\c1ccc(F)cc1)NC(=O)c1ccccc1 (stereo not given)	0	0	0	0	0	-
COc1ccc(CNC(=O)c2ccc(S(=O)(=O)N3CCOCC3)cc2)cc1	-	-	0	-	0	-
Cn1nc(C(=O)NCCc2ccc(Cl)cc2)c2c1-c1ccccc1S(=O)(=O)C2	0	-	0	440	0	0
